Screening data deposited in PubChem BioAssay by Sanford-Burnham Center for Chemical Genomics.
FAS-TE inh: inhibitors of human fatty acid synthase thioesterase domain | P49327 | recombinant FAS-TE, OMFH fluorogenic substrate, fluorescence endpoint | inhibition, % at 15 µM | 0.67% of 360,000 active;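 active = compounds whose normalised, plate-corrected inhibition of enzyme fluorescence in the single-dose primary screen is 50% or more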;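 also: 0% = DMSO with enzyme and 100% = substrate without enzyme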
A3G deaminase: inhibitors of human APOBEC3G DNA deaminase; inhibition, % at 20 µM; 0.28% of 330,000 active; AID 493012; Q9HC16; recombinant A3G, ssDNA deamination FAM/TAMRA fluorescence;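 active = inhibition of at least 40% at 20 µM, with no more than 30% in the related APOBEC3A deaminase screen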;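 also: plate controls were DMSO wells with A3G for no effect and wells lacking A3G enzyme for full effect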
A3A deaminase: blocks human APOBEC3A ssDNA deamination; inhibition, % at 20 µM; P31941; recombinant A3A, FAM/TAMRA ssDNA deamination fluorescence; 0.41% of 330,000 active;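 active = at least 40% inhibition at 20 µM here, with at most 30% in a related deaminase screen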;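 also: plate controls were A3A with DMSO for no effect and wells lacking A3A enzyme for full effect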
GC-B act: GC-B (human) receptor activation; P20594; HEK293-GC-B cells, CNP EC30, cGMP TR-FRET; 0% at EC30 CNP, 100% saturating CNP; activation, % at 10 µM; 0.11% of 370,000 active; AID 1920062;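 active = activation at 10 µM reaching about 35% in either raw or pattern-adjusted values, limit read from the data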
GC-A act: GC-A (human) enzyme activation | P16066 | HEK293 GC-A cells, cGMP TR-FRET, EC30 ANP; 0% at EC30 ANP, 100% saturating ANP | activation, % at 10 µM | 0.14% of 370,000 active | AID 1671463; in the data active = activation above about 40%
FAS-TE conf: FAS thioesterase (human) inhibition, confirmation; recombinant FAS-TE, OMFH fluorogenic substrate, fluorescence; inhibition, % at 15 µM; 45% of 2,300 active; shares compounds with FAS-TE inh;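 active = compounds inhibiting the enzyme by at least 50% at 15 µM in any one of the replicates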;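 also: 0% = enzyme with DMSO only and 100% = wells lacking enzyme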
The depositor's hits bear a star; . = no result given. The list is not random: actives were taken first. Their share in the collection is about 1.4%.

SMILES	FAS-TE inh	A3G deaminase	A3A deaminase	GC-B act	GC-A act	FAS-TE conf
CN(CCO)c1cccc2c1S(=O)(=O)N(Cc1cn(Cc3ccccc3C(F)(F)F)nn1)Cc1ccccc1O2	.	.	.	8	1	.
O=C(COC(=O)c1cc([N+](=O)[O-])ccc1N1CCOCC1)c1ccccc1Cl	46	-9	0	1	0	.
COc1ccc(-c2cc(C(=O)Nc3cc(S(=O)(=O)N4CCOCC4)ccc3N3CCOCC3)c3ccccc3n2)cc1	82*	-10	-5	2	0	28
O=C(Cn1cnc2cc([N+](=O)[O-])ccc2c1=O)NC1CCS(=O)(=O)C1 (stereo not drawn)	5	3	10	-1	1	.
CCN1C(=O)[C@H]2[C@@H](c3ccc(C)cc3)N3C(=O)N(c4ccc(OC)cc4)C(=O)[C@@]3(Cc3ccccc3)[C@H]2C1=O	-5	-2	7	1	3	.
COC(=O)[C@]12C[C@H](CC(=O)NCc3ccc(C)o3)C(=O)N(Cc3ccco3)C1=C[C@H](C1CCCC1)O[C@@H]2C	.	.	.	-5	-8	.
CCC(=O)Nc1ccc(Cl)cc1C(=O)c1ccc[nH]1	.	.	.	-8	-1	.
O=C(Cn1cnc2cc([N+](=O)[O-])ccc2c1=O)N(Cc1ccccc1)C1CCS(=O)(=O)C1 (stereo not drawn)	57*	-3	4	-1	-1	45
O[C@H]1C[C@H](c2ccccc2)N(CC2CCCCC2)C[C@@H]1n1cc(C2CC2)nn1	65*	.	.	-14	-10	65*
Fc1cccc(Cn2ccc3ccc(-c4ccc5ccn(Cc6cccc(F)c6)c5c4)cc32)c1	.	.	.	5	1	.
CC(C)(C)OC(=O)N1C[C@@]23C[C@H](c4cccc(F)c4)[C@@H](C[C@@H]2S1(=O)=O)O3	.	.	.	4	1	.
CCCCCCCCN1C(=O)[C@@H](CC(=O)NCC2CCCCC2)C[C@@]2(C(=O)OC)C1=C[C@H](C(C)(C)C)O[C@@H]2C	.	.	.	7	1	.
O=C(Nc1nc2cc(Cl)ccc2s1)C1CCCN(S(=O)(=O)c2cccc3cccnc23)C1 (stereo not drawn)	69*	-1	-1	.	.	14
O=C(CSc1ncnc2c1nnn2Cc1ccccc1)NC1CCCCC1	58*	-2	3	-5	0	49*
Cc1cc(C)c(S(=O)(=O)c2ccc(Cl)cc2)c(Cl)n1	10	0	3	0	1	.
Cc1cccc2cc(/C=N/Nc3ccc(C(=O)O)cc3)c(Cl)nc12	54*	-2	3	-9	-4	50*
COc1ccc(NC(=O)/C(C#N)=C/c2c(C)nn(-c3ccc(F)cc3)c2Cl)cc1OC	56*	-4	-1	4	30	33
COc1ccc(CNC(=O)CC2C[C@H](C(=O)N3CCOCC3)[C@@]3(CCC4CCCC4)c4[nH]c5ccccc5c4CCN3C2=O)cc1OC (stereo partly drawn)	77*	-6	-4	-19	-16	88*
Cc1ccc(C)c(-n2c(N)c(C(N)=O)sc2=S)c1	-5	0	1	6	1	.
COc1ccc(-c2c(C#N)sc(C(N)=O)c2-c2ccc(OC)cc2)cc1	60*	-6	-2	-7	2	47
Cc1cc(C)n(C(=O)/C(C#N)=N/Nc2cc(Cl)cc(Cl)c2)n1	53*	-6	-5	.	.	25
O=C(Nc1ccccc1Cl)c1ccc2c(=O)n3c(nc2c1)CCC3	2	0	10	0	0	.
COc1ccc(-c2ccc3c(n2)CCCN3S(=O)(=O)c2ccc(C#N)cc2)cc1	.	.	.	5	-1	.
N#Cc1cccnc1N1CCN(C(=O)c2cccc3c2C(=O)c2ccc(-c4ccc(Cl)c(C(F)(F)F)c4)cc2S3(=O)=O)CC1	80*	-3	-3	.	.	2
CCCCN(C(=O)c1cc2ccccc2o1)c1c(N)n(CC(C)C)c(=O)[nH]c1=O	-10	-5	-1	4	0	.
SMILES	FAS-TE inh	A3G deaminase	A3A deaminase	GC-B act	GC-A act	FAS-TE conf
O=C1OCCN1C(=O)[C@H]1[C@H](c2ccc([N+](=O)[O-])cc2)C(c2ccc(F)cc2)=NN1c1ccccc1	84*	1	4	-1	-3	41
COc1ccccc1C(=O)COC(=O)c1cc([N+](=O)[O-])ccc1N1CCOCC1	68*	-10	-2	-3	2	34*
COc1cccc(NC(=O)NC2CCCCN(Cc3ccccc3C)C2=O)c1 (stereo not drawn)	.	.	.	-2	0	.
C[C@H]1COc2cc(Br)ccc2S(=O)(=O)N1Cc1cn(Cc2ccccc2)nn1	.	.	.	-8	-6	.
O=C(CC1C[C@H](C(=O)N2CCOCC2)[C@@]2(CCC3CCCC3)c3[nH]c4ccccc4c3CCN2C1=O)NCc1cccc(C(F)(F)F)c1 (stereo partly drawn)	61*	.	.	1	-17	34*
Cc1cccc(OC[C@@H](O)CN2CCC(C(O)(c3ccccc3)c3ccccc3)CC2)c1	.	.	.	-11	-14	.
C[C@H](CO)N1C[C@H](C)[C@@H](CN(C)C(=O)NC2CCCCC2)Oc2c(NC(=O)Nc3ccc4c(c3)OCO4)cccc2C1=O	82*	5	1	-1	4	85*
O=C(Nc1ccc2c(c1)OCO2)c1cnn2c(C(F)(F)F)cc(-c3ccco3)nc12	21	3	1	1	9	.
COC(=O)[C@]1(Cc2ccccc2)N[C@H](CN(C)S(=O)(=O)c2ccc(C(C)(C)C)cc2)[C@@H]2C(=O)N(Cc3ccccc3)C(=O)[C@@H]21	55*	-8	-4	5	2	22
O=C(NC(=S)Nc1ccc2c(c1)OCCO2)c1cccc2ccccc12	56*	1	0	4	-4	24
COC(=O)[C@]12C[C@H](CC(=O)NCc3cccs3)C(=O)N(Cc3ccc4c(c3)OCO4)C1=C[C@H](C(C)(C)C)O[C@@H]2C	.	.	.	-7	-7	.
CCOC1=C2CN(S(=O)(=O)c3ccc(C)cc3)[C@H](c3ccccc3)C[C@H]2[C@H]2C(=O)N(c3ccccc3)C(=O)[C@H]2C1	59*	.	.	-3	1	29
CC1(C)CC(=O)C=C(c2ccc(-c3cnn(Cc4ccccc4)c3)cc2)C1=O	60*	.	.	1	-5	71*
